Experiment in all cases: Primary qHTS to identify gynecologic anti-cancer compounds using libraries of approved drugs and bioactive compounds (AID 1345084); also: nearly all actives have a fitted effect of over 55% in size
On the technique in general: In qHTS, concentration-response curves come from the screen itself.

In one assay the test system is CASKI. Particulars: Gynecologic cancer cell panel viability, ATPlite luminescence, 48 h; series mostly up to 57.5 µM. The essentials:
(§1)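 Measured: luminescence after ATPlite addition (15 min, RT). Exposure: 48 h, 37 C, 5% CO2.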
In general terms: In ATP-based viability assays light output follows the ATP content of the culture.

For the next assay, the system named is Es-2. Particulars: Gynecologic cancer cell panel viability, ATPlite luminescence, 48 h; series mostly up to 57.5 µM. The essentials: as §1
Another assay concerns HeLa. Particulars: Gynecologic cancer cell panel viability, ATPlite luminescence, 48 h; series mostly up to 57.5 µM. The method, boiled down: as §1
In the next assay the test system is Hek293T. Particulars: Gynecologic cancer cell panel viability, ATPlite luminescence, 48 h, control line for the selectivity index; series mostly up to 57.5 µM. The essentials:
as §1

Another assay deals with JEG-3. Particulars: Gynecologic cancer cell panel viability, ATPlite luminescence, 48 h; series mostly up to 57.5 µM. The method, boiled down: as §1
The next assay relates to OV90. Particulars: Gynecologic cancer cell panel viability, ATPlite luminescence, 48 h; series mostly up to 57.5 µM. The method, boiled down:
as §1

The subject of the next assay is PA-1. Particulars: Gynecologic cancer cell panel viability, ATPlite luminescence, 48 h; series mostly up to 57.5 µM. The method, boiled down:
as §1

The next assay has as its system SKOV3. Particulars: Gynecologic cancer cell panel viability, ATPlite luminescence, 48 h; series mostly up to 57.5 µM. The essentials: as §1
A further assay deals with Tov-21-G. Particulars: Gynecologic cancer cell panel viability, ATPlite luminescence, 48 h; series mostly up to 57.5 µM. The method, boiled down:
as §1

A further assay concerns Tov112D. Particulars: Gynecologic cancer cell panel viability, ATPlite luminescence, 48 h; series mostly up to 57.5 µM. The method, boiled down:
as §1

The record followed here is PubChem BioAssay (NCATS).

Molecules are shown by their SMILES. Results filed as inconclusive are left out. Values without a mark were called inactive. The source made the active and inactive calls. Calls follow the shape of the dose curve; as a rule, active = well fitted cell-killing curve with a large enough effect; inconclusive = small, poorly fitted or top-dose-only effect, or effect the other way; inactive = flat fitted curve, though single readings scatter.
% is scaled to controls: 0 for no effect and ±100 for the full control effect; potency is read from the fitted curve at half-maximal effect.

`Cc1cn([C@H]2C[C@H](F)[C@@H](CO)O2)c(=O)[nH]c1=O`: the Potency entry in the assay on CASKI, with Es-2, in the assay with HeLa, in the assay with Hek293T, with JEG-3 and with OV90 was “inactive” each time. In addition, the Potency result with PA-1, in the assay on SKOV3, with Tov-21-G and with Tov112D was “inactive” throughout.

In the case of `C=CCN1CCc2nc(N)sc2CC1`, the Potency entry in the assay on CASKI, with Es-2, with HeLa, in the assay on Hek293T, with JEG-3 and in the assay on OV90 was “inactive” in each case. Further, the Potency entry in the assay on PA-1, in the assay on SKOV3, with Tov-21-G and with Tov112D was “inactive” each time.

Consider `COc1ccc(S(=O)(=O)N2c3ccc(Cl)cc3[C@@](O)(c3ccccc3Cl)[C@H]2C(=O)N2CCC[C@@H]2C(N)=O)cc1OC`, for which the Potency result in the assay on CASKI, with Es-2, with HeLa, in the assay on Hek293T, with JEG-3 and in the assay with OV90 was “inactive” each time. The Potency entry in the assay on PA-1, with SKOV3, in the assay on Tov-21-G and in the assay with Tov112D was “inactive” in each case.

On to `CC1CCc2c(N3CCC(O)CC3)c(F)cc3c(=O)c(C(=O)O)cn1c23` (configuration not stated), for which the Potency entry in the assay with CASKI, in the assay with Es-2, with HeLa, in the assay with Hek293T, with JEG-3 and with OV90 was “inactive” each time. Moreover, the Potency result with PA-1, with SKOV3, with Tov-21-G and in the assay with Tov112D was “inactive” throughout.

As to `CCN1CCCC(OC(=O)C(c2ccccc2)c2ccccc2)C1` (configuration not stated), the Potency entry with CASKI, in the assay on Es-2, in the assay with HeLa, with Hek293T, with JEG-3 and in the assay with OV90 was “inactive” in each case. Also, the Potency entry in the assay with PA-1, with SKOV3, in the assay on Tov-21-G and in the assay with Tov112D was “inactive” in each case.

As for `COc1ccc(C(=O)c2ccccc2)c(O)c1`, the Potency entry with CASKI, with Es-2, in the assay on HeLa, with Hek293T, in the assay with JEG-3 and in the assay with OV90 was “inactive” throughout. Also, the Potency entry in the assay on PA-1, in the assay on SKOV3, in the assay on Tov-21-G and in the assay on Tov112D was “inactive” each time.

In the case of `Cc1c(-c2ccccc2)oc2c(C(=O)OCCN3CCCCC3)cccc2c1=O`, the Potency entry in the assay with CASKI, in the assay on Es-2, in the assay with HeLa, with Hek293T, in the assay with JEG-3 and in the assay on OV90 was “inactive” in each case. Moreover, the Potency entry in the assay on PA-1, in the assay with SKOV3, with Tov-21-G and in the assay on Tov112D was “inactive” each time.

As for `O=C(Nc1ccc([N+](=O)[O-])cc1)Nc1ccc([N+](=O)[O-])cc1`, the Potency result in the assay on CASKI, in the assay on Es-2, in the assay with HeLa, in the assay with Hek293T, with JEG-3 and in the assay with OV90 was “inactive” each time. For the same compound, the Potency result with PA-1, with SKOV3, with Tov-21-G and in the assay on Tov112D was “inactive” each time.

`CN(C)CCN1C(=O)c2ccccc2N(C)c2ccccc21`: the Potency entry in the assay with CASKI, with Es-2, in the assay on HeLa, with Hek293T, with JEG-3 and in the assay with OV90 was “inactive” each time. In addition, the Potency entry in the assay with PA-1, in the assay with SKOV3, in the assay with Tov-21-G and in the assay on Tov112D was “inactive” throughout.

Turning to `CC(C)CCCC(C)N` (configuration not stated), the Potency result in the assay on CASKI, in the assay on Es-2, in the assay on HeLa, with Hek293T, in the assay with JEG-3 and in the assay with OV90 was “inactive” in each case. Besides, the Potency entry in the assay on PA-1, in the assay on SKOV3 and in the assay with Tov-21-G was “inactive” throughout.

`NC(=O)c1ccccc1O`: the Potency result with CASKI, in the assay on Es-2, in the assay with HeLa, in the assay with Hek293T, in the assay with JEG-3 and in the assay with OV90 was “inactive” each time. The Potency result with PA-1, in the assay on SKOV3, in the assay with Tov-21-G and in the assay with Tov112D was “inactive” each time.

As to `O=C1C(=O)c2ccccc2C(O)=C1C1CCC(c2ccc(Cl)cc2)CC1` (configuration not stated), the Potency result in the assay with CASKI, with Es-2, in the assay on HeLa, with Hek293T, in the assay with JEG-3 and in the assay with OV90 was “inactive” throughout. The Potency entry with PA-1, with SKOV3, in the assay on Tov-21-G and in the assay with Tov112D was “inactive” throughout.

With `CC(=O)Nc1ccc(S(=O)(=O)Nc2ccc([N+](=O)[O-])cc2)cc1`, the Potency result in the assay with CASKI, in the assay on Es-2, in the assay on HeLa, in the assay with Hek293T, with JEG-3 and with OV90 was “inactive” each time. The Potency entry in the assay with PA-1, in the assay with SKOV3, in the assay with Tov-21-G and in the assay with Tov112D was “inactive” each time.

In the case of `C=C[C@@]1(C)CC(=O)[C@]2(O)[C@@]3(C)[C@@H](O)CCC(C)(C)[C@@H]3[C@H](O)[C@H](OC(C)=O)[C@@]2(C)O1`, the Potency result in the assay on CASKI, in the assay on Es-2, in the assay on HeLa, in the assay on Hek293T, in the assay with JEG-3 and in the assay on OV90 was “inactive” each time. Besides, the Potency entry with PA-1, in the assay on SKOV3, with Tov-21-G and in the assay on Tov112D was “inactive” throughout.

Consider `N/C(=N\N=C\c1ccc(Cl)cc1)N/N=C/c1ccc(Cl)cc1`, for which the Potency entry in the assay on CASKI, with Es-2, in the assay with HeLa, with Hek293T, with JEG-3 and in the assay with OV90 was “inactive” each time. The Potency entry with PA-1, with Tov-21-G and with Tov112D was “inactive” each time. The Potency in the assay on SKOV3 is 31.6 µM (active).

As to `C#C[C@]1(OC(C)=O)CC[C@H]2[C@@H]3CCC4=C/C(=N/O)CC[C@@H]4[C@H]3CC[C@@]21CC`, the Potency result with CASKI, in the assay with Es-2, in the assay with Hek293T, in the assay with JEG-3, in the assay on OV90 and with PA-1 was “inactive” each time. In the assay with SKOV3, the Potency result was “inactive”. For the same compound, the Potency with HeLa was 4.47 µM (active).

On to `COc1cc(O)c(C(=O)c2ccccc2)cc1S(=O)(=O)O`, for which the Potency entry in the assay with CASKI, in the assay on Es-2, in the assay with HeLa, with Hek293T, in the assay on JEG-3 and with OV90 was “inactive” each time. For the same compound, the Potency entry in the assay with PA-1, in the assay with SKOV3, with Tov-21-G and with Tov112D was “inactive” throughout.

Regarding `OC[C@H]1O[C@@H]2O[C@H]3[C@H](O)[C@@H](O)[C@@H](O[C@H]4[C@H](O)[C@@H](O)[C@@H](O[C@H]5[C@H](O)[C@@H](O)[C@@H](O[C@H]6[C@H](O)[C@@H](O)[C@@H](O[C@H]7[C@H](O)[C@@H](O)[C@@H](O[C@H]8[C@H](O)[C@@H](O)[C@@H](O[C@H]1[C@H](O)[C@H]2O)O[C@@H]8CO)O[C@@H]7CO)O[C@@H]6CO)O[C@@H]5CO)O[C@@H]4CO)O[C@@H]3CO`, the Potency entry in the assay on CASKI, in the assay with Es-2, with HeLa, in the assay on Hek293T, with JEG-3 and in the assay on OV90 was “inactive” throughout. For the same compound, the Potency result with PA-1, in the assay on SKOV3, with Tov-21-G and in the assay with Tov112D was “inactive” each time.

Take `C[N+]12CCC(CC1)C(OC(=O)C(O)(c1ccccc1)c1ccccc1)C2` (configuration not stated): the Potency entry in the assay on CASKI, in the assay on Es-2, with HeLa, in the assay on Hek293T, with JEG-3 and with OV90 was “inactive” throughout. Besides, the Potency entry with PA-1, with SKOV3, with Tov-21-G and in the assay on Tov112D was “inactive” in each case.

With `CCN[C@@H]1C[C@H](N)[C@@H](OC2OC(CN)=CCC2N)[C@H](O)[C@H]1O[C@H]1OC[C@](C)(O)[C@H](NC)[C@H]1O` (some centres not stated), the activity change, negative = cytotoxicity in the assay with CASKI is -0.808% [at 0.462 µM]; with Es-2, 9.29% [at 0.462 µM]; with HeLa it was 15.4% [at 0.462 µM]; in the assay with Hek293T, 3.5% [at 0.462 µM]; in the assay on JEG-3, 13.2% [at 0.462 µM]; with OV90, -4.98% [at 0.462 µM]. Moreover, the activity change, negative = cytotoxicity with PA-1 is 0.807% [at 0.462 µM]; with SKOV3, -8.65% [at 0.462 µM]; with Tov-21-G it was 7.74% [at 0.462 µM]; with Tov112D it was -3.87% [at 0.462 µM].

Turning to `OC1C(O)C(O)C(O)C(O)C1O` (configuration not stated), the Potency entry in the assay with CASKI, in the assay on Es-2, with HeLa, with Hek293T, in the assay with JEG-3 and in the assay with OV90 was “inactive” in each case. Besides, the Potency result in the assay on PA-1, in the assay on SKOV3, in the assay with Tov-21-G and in the assay with Tov112D was “inactive” throughout.

Regarding `CCCCCCCCCCC[C@@H](C[C@@H]1OC(=O)[C@H]1CCCCCC)OC(=O)[C@H](CC(C)C)NC=O`, the Potency result in the assay with CASKI, with Es-2, with HeLa, in the assay with Hek293T, in the assay on JEG-3 and in the assay with OV90 was “inactive” each time. In addition, the Potency result in the assay with PA-1, in the assay on SKOV3, in the assay on Tov-21-G and in the assay with Tov112D was “inactive” throughout.
